This is part of a sample that, as a whole, favours compounds with a hit. Of some 83,000 tested, about 20% had one in any assay.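 Cell lines were cultured in 96-well plates, exposed to a single compound concentration, and assessed for percent growth 48 hours later.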 The source made the active and inactive calls.
Each molecule was assayed on SK-MEL-2 melanoma (assay: NCI-60 one-dose screen, 48 h (100 = growth as untreated, 0 = no growth, -100 = all killed)). Settings: 10 µM.
Experimental: Growth inhibition of the SK-MEL-2 human tumor cell line is measured as a screen for anti-cancer activity. Cells are grown in 96 well plates and exposed to the test compound for 48 hours. Compounds are tested at a single concentration, which is 10^-5 M for most compounds. The reported endpoint is percent growth (GI% or GIPRCNT), where numbers from 0 - 100% represent growth inhibition, and numbers from -100% - 0 represent cell death. For example, a value of 40 represents 60% growth inhibition. A value of 0 means no net growth occurred over the course of the experiment. A value of -40 indicates 40% of cells at the beginning of the experiment died by the end of the experiment. A value of -100 means all cells are dead at the end of the experiment.
NCI-60 Human Tumor Cell Lines Screen was performed using the standard one-dose NCI protocol, which is described in more detail at https://dtp.cancer.gov/discovery_development/nci-60/default.htm.
Compounds with GIPRCNT values below 10 were considered active. Activity score was based on GIPRCNT using the following formula: […]
Score is 0 for GIPRCNT values of 100 or above, 50 for GIPRCNT values of 0, and 100 for GIPRCNT values of -100.
`O=C1/C(=C/c2ccc([N+](=O)[O-])o2)Oc2ccccc21` was tested, and the growth was 17.2% (inactive).
`N#CSCC1CC(O)(c2ccccc2)CC(c2ccc(Cl)cc2)O1` (stereo not given) was tested, and the growth was 40.5% (inactive).
For `Nc1nccc(Nc2ccccc2)n1`, the growth was 117% (inactive).
In the case of `CC(C)(Cl)CCC1=C(Cl)C(=O)c2ccccc2C1=O`, the growth was 79.1% (inactive).
For `N#CCCN(NC(=O)OCc1ccccc1)C(=O)OCc1ccccc1`, the growth was 106% (inactive).
With `c1ccc(CSc2nnc3c4c5c(sc4nc(-c4cccnc4)n23)CCCCCC5)cc1` the growth was 16.5% (inactive).
With `O=C(Nc1ccncc1)C(=O)c1cn(S(=O)(=O)c2cccc3ccccc23)c2ccccc12` the growth was 68.2% (inactive).
For `OCC1OC(n2cnc3c(N/N=C\c4ccccn4)ncnc32)C(O)C1O` (stereo not given), the growth was 58.2% (inactive).
`CCOC(=O)c1ccc(NC(=O)Nc2ncc(Cl)cc2Cl)cc1` was tested, and the growth was 102% (inactive).
With `O=C1/C(=C\c2ccc(Cl)cc2)CN(C(=O)c2ccccc2)C/C1=C\c1ccc(Cl)cc1` the growth was 87.1% (inactive).
`COc1cc(Cc2cc(-c3ccc(Cl)cc3)n[nH]c2=O)ccc1O` was tested, and the growth was 117% (inactive).
For `O=C(Nc1nc2ccccc2s1)Nc1ccc([N+](=O)[O-])cc1Cl`, the growth was 111% (inactive).
With `COc1ccc(NC2=NC(C)(CO)CS2)cc1` (stereo not given) the growth was 108% (inactive).
For `COc1cc(Cl)cc(-c2nn(-c3cccc(NC(=O)Nc4ccc(Cl)c(Cl)c4)c3)cc2-c2ccncc2)c1`, the growth was -32.1% (active).
In the case of `COc1cc(-c2nn3c(/C=C4/C(=O)Nc5ccccc54)c(-c4ccc(C)cc4)nc3s2)cc(OC)c1OC`, the growth was 65.9% (inactive).
`CC(=O)C1CCC2C3CC(F)C4=CC(=O)CCC4(C)C3C(O)CC12C` (stereo not given) was tested, and the growth was 137% (inactive).
For `CC1(C)N=C(N)N=C(N)N1c1ccc(CCc2ccccc2)c(Cl)c1`, the growth was 34.9% (inactive).
With `COc1cc(/C=C2\Oc3cc(OCC(=O)c4ccccc4)ccc3C2=O)cc(OC)c1OC` the growth was 122% (inactive).
`Cc1ccc(Nc2cc(C)nc(NCCCNc3ccnc4cc(Cl)ccc34)n2)cc1` was tested, and the growth was -97% (active).
In the case of `CCOC(=O)C1(CC(C)C)CCOC1=O` (stereo not given), the growth was 113% (inactive).
`O=C1C(c2ccccc2)C2C=CC(C2)N1O` (stereo not given) was tested, and the growth was 103% (inactive).
With `Nc1c(C(=O)Nc2ccccc2)sc2nc3c(cc12)CCCC3` the growth was 51.5% (inactive).
With `COc1ccc(-c2nc3ncccn3c2-c2nnc(-c3ccsc3C)o2)cc1` the growth was 90.5% (inactive).
`O=C(N/N=C\c1cc(Cl)ccc1[N+](=O)[O-])c1ccco1` was tested, and the growth was 117% (inactive).
`COc1ccc(/C=C2/CN(CCC#N)C/C(=C\c3ccc(OC)cc3)C2=O)cc1` was tested, and the growth was 57.3% (inactive).
For `N#Cc1cc(-c2cc3ccccc3o2)oc1N`, the growth was 10.2% (inactive).
For `CN(C)c1ccc(-c2cc(-c3cccc(NS(C)(=O)=O)c3)nc(N)c2C#N)cc1`, the growth was 57.2% (inactive).
For `COC(=O)C1(C)Cc2cc(OC(C)=O)c(OC(C)=O)cc2N1` (stereo not given), the growth was 85.2% (inactive).
For `CN(Cc1ccccc1)Cc1ccc([N+](=O)[O-])cc1I`, the growth was 95.3% (inactive).
For `COc1cc(Nc2ccnc(NCCNc3ccnc4cc(Cl)ccc34)n2)cc(OC)c1`, the growth was 48.7% (inactive).
In the case of `COc1ccc2c(c1)C(=O)c1c-2c(OCCN(C)C)nc2ccccc12`, the growth was 16.5% (inactive).
In the case of `CCCC(F)C(=O)O` (stereo not given), the growth was 107% (inactive).
With `COc1cc(C(=O)/C=C/c2cc(-c3cc(OC)c(OC)c(OC)c3)n[nH]2)cc(OC)c1OC` the growth was 4.38% (active).
In the case of `Nc1ccccc1NC(=O)CCCCC(=O)Nc1ccc2c(c1)/C(=C/c1ccc[nH]1)C(=O)N2`, the growth was 46.2% (inactive).
In the case of `COc1cc(-c2cc(/C=C/C(=O)c3ccc4c(c3)OCO4)[nH]n2)cc(OC)c1OC`, the growth was 100% (inactive).
In the case of `CCC(=O)N1C/C(=C/c2ccc(Cl)cc2)C(=O)/C(=C/c2ccc(Cl)cc2)C1`, the growth was -21.5% (active).
In the case of `COc1ccc(N2C(=O)C3c4[nH]c5ccc(OCc6ccccc6)cc5c4C4CCC(C(C)C)CC4C3C2=O)cc1` (stereo not given), the growth was 101% (inactive).
In the case of `Cc1nc2oc3ccccc3c(=O)c2cc1C(=O)NCc1ccccc1`, the growth was 9.34% (active).
In the case of `COc1ccc2c(c1)-c1c(c3cc(OC)ccc3n(CCN(C)C)c1=O)C2=O`, the growth was 14.4% (inactive).
In the case of `Nc1c(C(=O)Nc2cccc(F)c2)sc2nc3c(cc12)C(=O)CCC3`, the growth was 43.3% (inactive).

From PubChem BioAssay (NCI)
